Where “and” joins values, the source holds several entries; their conditions need not be identical. Equal values may be shown once. Results filed as inconclusive are left out. Where a call stands in place of a potency, no number is given. Calls of active or inactive are those of the source. Calls follow the shape of the dose curve; as a rule, active = well fitted cell-killing curve with a large enough effect in the repeat runs (not every such curve was filed as active); inconclusive = weak or mixed curves, or effect the other way; inactive = no such curve, though single readings can be large or run the other way.

Consider 35 compounds from PubChem BioAssay (Tox21).
Potency is read from the fitted curve at half-maximal effect.

The nature of this experiment: qHTS assay to identify small molecule antagonists of the estrogen related receptor signaling pathway with the pleiotropic PPARgamma coactivator (PGC) from Tox21 10K library - cell viability counter screen (AID 1224840). Also: nearly all actives have a fitted effect of over 40% in size. The settings on record: PGC/ERR reporter cells viability, CellTiter-Fluor, 17.5 h; series mostly up to 92.4 µM. A digest of the protocol: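 PGC/ERR cells were seeded at 2,000 cells/well and left 6 hours at 37 C/5% CO2 before pin-tool addition of compounds in DMSO. After 17.5 hours at 37 C, CellTiter-Fluor was added and fluorescence read 30 minutes later.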
(In qHTS, concentration-response curves come from the screen itself.)
Turning to `O=[N+]([O-])c1cccc2cccc([N+](=O)[O-])c12`, the Potency entry was “inactive”.
The figure for `CCN1CCC2(CC1)COc1cc3c(cc12)N(C(=O)c1ccc(-c2ccc(-c4nnc(C)o4)cc2C)cc1)CC3` is 17.8 µM (active).
The entry for `O=NN(CCO)CCO` is “inactive”; for `CC(=O)O.CC(=O)O.CC(=O)O.CC(=O)O.CC(=O)O.CC(=O)O.CC(=O)O.O.O.[Cr].[Cr].[Cr]` it is “inactive”.
The same measure for `CCN(CC)Cc1nccn1-c1ccc([N+](=O)[O-])cc1C(=O)c1ccccc1Cl`: “inactive”; for `Nc1ccc(Cl)cc1C(=O)c1ccccc1F`: “inactive”.
As to `COC(=O)c1cc(Oc2ccc(Cl)cc2Cl)ccc1[N+](=O)[O-]`, the Potency result is “inactive”.
The same measure for `C#CCO`: “inactive”; for `CCc1cccc(C)c1N(C(=O)CCl)[C@@H](C)COC`: “inactive”; for `CC(C)N(C(=O)CCl)c1ccccc1`: 30.6 µM (active).
`Fc1ccc(C(OCCN2CCN(CCCc3ccccc3)CC2)c2ccc(F)cc2)cc1`: the Potency was 26.6 µM (active).
The entry for `COC(=O)N(OC)c1ccccc1COc1ccn(-c2ccc(Cl)cc2)n1` is “inactive”.
The same measure for `CCCCn1cc[n+](C)c1.[Cl][Fe-]([Cl])([Cl])[Cl]`: “inactive”.
For the compound `COc1nc(C)nc(NC(=O)NS(=O)(=O)c2ccccc2Cl)n1`, the Potency result was “inactive”.
The entry for `Clc1cc(Cl)c(-c2cc(Cl)c(Cl)cc2Cl)cc1Cl` is “inactive”; for `CNC(=O)Oc1cc(C)cc(C(C)C)c1` it is “inactive”.
For the compound `ClCBr`, the Potency entry was “inactive”.
The entry for `c1ccc(N=NNc2ccccc2)cc1` is “inactive”.
The same measure for `CCC[CH2][Sn]([CH2]CCC)([CH2]CCC)[O][Sn]([CH2]CCC)([CH2]CCC)[CH2]CCC`: 0.533 µM (active); for `CN(C)c1ccc(N)cc1`: 26.6 µM (active).
The entry for `Nc1c(Cl)c(Cl)c(Cl)c(Cl)c1Cl` is “inactive”; for `CCC1(CC)C(=O)N=C(O)NC1=O` it is “inactive”.
With `CC(C)Br`, the Potency result was “inactive”.
The entry for `CCn1cc[n+](C)c1` (tested in a mixture with another compound) is “inactive”; for `C=C(C)C(=O)[O][Sn]([CH2]CCC)([CH2]CCC)[CH2]CCC` it is 0.864 µM (active); for `O=S(=O)(O)F` it is “inactive”.
Regarding `N#Cc1sc2c(=O)c3ccccc3c(=O)c=2sc1C#N`, the Potency is 48.6 µM (active).
The entry for `NC(=O)C(Cl)Cl` is “inactive”; for `CCCCN(CCCC)C(=S)S` it is “inactive”.
The figure for `CCN(CC)C(=S)S` is 30.9 µM (active) and 6.08 µM (active) and 13.7 µM (active); for `O=[N+]([O-])c1ccccc1-c1ccccc1` it is “inactive”; for `C[N+]1(C)[C@@H]2CC[C@H]1CC(OC(=O)C(CO)c1ccccc1)C2` (stereo not given in full) it is “inactive”.
The entry for `CO/N=C(\C(=O)OC)c1ccccc1CO/N=C(\C)c1cccc(C(F)(F)F)c1` is “inactive”; for `COP(=S)(OC)Oc1nc(Cl)c(Cl)cc1Cl` it is “inactive”; for `S=C=Nc1ccccc1` it is “inactive”.
